The values that follow come from PubChem BioAssay (NCI).

Each structure is given as a SMILES string. Compounds without any hit were thinned out: in the full panel of roughly 83,000, 20% have a hit.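 Plates (96-well) were seeded with cells, treated with compound at one concentration, and incubated for 48 hours before percent growth was determined.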 A number with no mark means an inactive call. Calls of active or inactive are those of the source. The calls were made as follows: active = growth percent below 10; inactive = the rest.

The assay has as its system HL-60(TB) leukemia. Briefly: NCI-60 one-dose screen, 48 h (100 = growth as untreated, 0 = no growth, -100 = all killed). To be noted: 10 µM unless noted.
Regarding `O=C(Nc1ccc(F)cc1)Nc1ccc(Cl)c([N+](=O)[O-])c1`, the growth is -15.6% (active). For the compound `C=C1C(=O)O[C@H]2[C@H]1CC/C(C(=O)NCCCCCNC(=O)/C1=C/CC[C@@]3(C)O[C@H]3[C@H]3OC(=O)C(=C)[C@@H]3CC1)=C\CC[C@@]1(C)O[C@@H]21`, the growth was 89.4%. As to `O=S(=O)(O)C(C(I)I)S(=O)(=O)O`, the growth is 109%.

As to `NS(=O)(=O)c1ccc(-n2nc(-c3ccc(Cl)cc3)ccc2=O)cc1`, the growth is 83.7%. In the case of `O=C(Nc1ccccc1)c1sc(-c2cccc(C(F)(F)F)c2)cc1O`, the growth is 40.2%.

In the case of `O=C(Nc1ccc(OCc2nnc(-c3ccc(Cl)cc3)o2)c(F)c1)Nc1ccc(Cl)c(Cl)c1`, the growth is 95.5%. On to `N#CC(Cc1cccc2ccccc12)c1cc2ccccc2[nH]1` (centres undefined), for which the growth was 96.4%.

For `CCN1C(=O)N(CC)C2NC(SC)=NC21` (centres undefined), the growth is 103%. Consider `Cc1nn(-c2ccccc2)c2nc3c(c(-c4ccc(Cl)cc4)c12)CNC1(CCSCC1)N3`, for which the growth was 72.9%.

On to `CCc1nn(Cc2ccccc2)c2nc(C)c(CCc3ccccc3)c(Cl)c12`, for which the growth was 82.7%. The result for `O=C(CCCCCCc1nc2ccc(Br)cc2[nH]1)NO` reads 2.12% (active); that for `O=C(Oc1cccnc1)c1ccsc1Nc1ccnc(C(F)(F)F)c1`, 25.9%; that for `Cc1cc2nc3c4cc(N)ccc4n(CCN(C)C)c3nc2cc1C`, 4.7% (active). With `CC(=O)C1=C(C)NC(SCc2nnc(-c3ccc(C)cc3)o2)=NC1c1ccc(F)cc1` (centres undefined), the growth is 80.8%. For the compound `O=C1C(Nc2ccc(Br)cc2)=C(I)C(=O)c2ncccc21`, the growth was -43.2% (active).

As for `CCc1nc2ccccc2[nH]1`, the growth is 105%.

As to `Cc1cc(N(CCCNc2ccnc3cc(Cl)ccc23)Cc2ccc3c(c2)OCO3)nc(N2CCCCC2)n1`, the growth was -68.4% (active). In the case of `Oc1ccc(C2OCCO2)c2cccnc12`, the growth was 15.8%. As to `CCC(=O)Oc1ccc2c(c1)CC[C@@H]1[C@@H]2CC[C@]2(C)C[C@H](OC(=O)CC)C[C@@H]12`, the growth was 30.8%.

In the case of `CC[C@@H]1NC(=O)[C@H]([C@H](O)[C@H](C)C/C=C/c2ccc(CN3C(=O)C(C)=C(C)C3=O)cc2)N(C)C(=O)[C@H](C(C)C)N(C)C(=O)[C@H](CC(C)C)N(C)C(=O)[C@H](CC(C)C)N(C)C(=O)[C@@H](C)NC(=O)[C@H](C)NC(=O)[C@H](CC(C)C)N(C)C(=O)[C@H](C(C)C)NC(=O)[C@H](CC(C)C)N(C)C(=O)CN(C)C1=O`, the growth was 81.2%. Regarding `COc1ccc(NC(=O)Cn2c(=O)sc3c(-c4ccc(Cl)cc4)cc(-c4ccc(Cl)cc4)nc32)cc1`, the growth is 80%. The result for `CCOC(=O)c1cnc2c(C)cc(C)cc2c1NCCCN(C)C` reads 9.86% (active); that for `O=C1CC[C@H](c2ccc(O)c3c2C(=O)[C@@H]2O[C@@H]2C3=O)c2cccc(O)c21`, -20.5% (active). With `CCCCCN(CCCCC)C(C)C(O)c1ccc2cc(Cl)c3ccccc3c2c1` (centres undefined), the growth was 105%.
